# Results taken from PubChem BioAssay (NCI).
# Compounds without any hit were thinned out: in the full panel of roughly 79,000, 15% have a hit. Unmarked numbers belong to inactive results. The source made the active and inactive calls. Cut-off read from the data, not from the text of the source: active = growth inhibition above about 70%; inactive = the rest.
# Legend:
# [1] = NCI Yeast Anticancer Drug Screen. Data for the rad52 strain (AID 147);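 note: 0% = growth of vehicle-treated control cultures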; conditions: S. cerevisiae rad52 mutant growth inhibition, hits give high values
# How it was run: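 Growth of repair-deficient yeast cells was compared between compound-treated and vehicle-treated cultures to give percent inhibition.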
# [2] = NCI Yeast Anticancer Drug Screen. Data for the wt1 strain (AID 149);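 note: 0% = growth of vehicle-treated wt1 cultures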; conditions: S. cerevisiae wt1 strain (SPY 50644) growth inhibition, hits give high values
# How it was run: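 Yeast wt1 strain exposed to compounds; growth inhibition measured relative to vehicle-treated controls.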
# [3] = NCI Yeast Anticancer Drug Screen. Data for the rad50EPP+ strain (AID 151);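 note: 0% = growth of vehicle-treated control cultures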; conditions: S. cerevisiae rad50 mutant strain, hits give high values
# How it was run: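 Measured: growth inhibition of rad50EPP+ yeast. Reference: vehicle-treated controls. Screen uses strains with defined genetic alterations in DNA damage repair or cell cycle control.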
# [4] = NCI Yeast Anticancer Drug Screen. Data for the mgt1 strain (AID 153); conditions: S. cerevisiae mgt1 mutant growth inhibition, hits give high values
# How it was run: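 Compounds were applied to mgt1 mutant yeast, and growth was then compared against vehicle-treated control cultures to give percent inhibition.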
# [5] = NCI Yeast Anticancer Drug Screen. Data for the rad50 strain (AID 155);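 note: 0% = growth of vehicle-only cultures of the same strain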; conditions: S. cerevisiae rad50 strain growth inhibition, hits give high values
# How it was run: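 Yeast carrying a defined DNA repair defect were exposed to test compounds, and growth was compared with vehicle-treated controls to give percent inhibition.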
# [6] = NCI Yeast Anticancer Drug Screen. Data for the mec2-1 strain (AID 157); conditions: S. cerevisiae mec2-1 strain, hits give high values
# How it was run: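 Compounds were applied to mec2-1 yeast cells. Their growth was then compared with that of vehicle-treated cultures to give growth inhibition.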
# [7] = NCI Yeast Anticancer Drug Screen. Data for the rad14 strain (AID 159);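 note: 0% = growth of vehicle-treated control cultures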; conditions: S. cerevisiae rad14 strain growth inhibition, hits give high values
# How it was run: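 Yeast cells carrying a defined DNA-repair defect were exposed to compounds, and growth inhibition was calculated relative to vehicle-treated control cultures.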
# [8] = NCI Yeast Anticancer Drug Screen. Data for the sgs1 mgt1 strain (AID 161);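 note: 0% = growth of cultures given vehicle only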; conditions: S. cerevisiae sgs1 mgt1 strain, hits give high values
# How it was run: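 Compounds are added to genetically altered yeast, and growth is compared with cultures given vehicle alone to give percent inhibition.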
# [9] = NCI Yeast Anticancer Drug Screen. Data for the CLN2oe strain (AID 163);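 note: 0% = growth of vehicle-only control cultures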; conditions: S. cerevisiae CLN2oe strain, hits give high values
# How it was run: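 Cells of an engineered yeast line with disturbed cell-cycle regulation are treated with compound. Inhibition of growth is then calculated relative to the vehicle-treated reference.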
# [10] = NCI Yeast Anticancer Drug Screen. Data for the cln2 rad14 strain (AID 165);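 note: 0% = growth equal to vehicle treated cultures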; conditions: S. cerevisiae cln2 rad14 strain, hits give high values
# How it was run: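 Strain: cln2 rad14 yeast, altered in cell cycle control and DNA damage repair. Read-out: growth inhibition vs vehicle.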
# [11] = NCI Yeast Anticancer Drug Screen. Data for the bub3 strain (AID 167); conditions: S. cerevisiae bub3 mutant strain, hits give high values
# How it was run: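 Compounds were applied to a genetically altered yeast strain carrying a cell-cycle control defect. Growth inhibition was scored against vehicle-treated controls.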
# [12] = NCI Yeast Anticancer Drug Screen. Data for the mlh1 strain (AID 171);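 note: 0% = growth of vehicle-treated control cultures of the same strain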; conditions: S. cerevisiae mlh1 strain growth inhibition, hits give high values
# How it was run: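 Test agents were incubated with yeast bearing a defined DNA damage repair or cell cycle control alteration; values are growth inhibition normalised to vehicle-treated cultures.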
# [13] = NCI Yeast Anticancer Drug Screen. Data for the sgs1 strain (AID 173);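 note: 0% = growth of vehicle-only control cultures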; conditions: S. cerevisiae sgs1 mutant, hits give high values
# How it was run: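 Strain with an altered DNA repair or cell cycle pathway exposed to compound. Growth then measured. Value = inhibition versus vehicle control.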
# [14] = NCI Yeast Anticancer Drug Screen. Data for the mlh1 rad18 strain (AID 175); conditions: S. cerevisiae mlh1 rad18 strain growth inhibition, hits give high values
# How it was run: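 A repair-deficient yeast strain is exposed to test compound, and growth is scored relative to vehicle-treated controls.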
# [15] = NCI Yeast Anticancer Drug Screen. Data for the rad18 strain (AID 177); conditions: S. cerevisiae rad18 mutant growth inhibition, hits give high values
# How it was run: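 DNA-repair-defective yeast; compound treatment; growth inhibition scored against vehicle.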
# [16] = NCI Yeast Anticancer Drug Screen. Data for the wt2 strain (AID 169);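 note: 0% = growth of vehicle-treated yeast cultures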; conditions: S. cerevisiae wt2 strain growth inhibition, hits give high values
# How it was run: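 Growth of compound-treated yeast is measured and expressed as inhibition relative to vehicle-only controls.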
# [17] = at 5.0 µM (retest, dose inferred, filed as 0.5)
# [18] = at 50.0 µM (retest, dose inferred, filed as 5.0)
smiles,measurement,setting,value
O=C1C(=O)c2ccccc2C=C1[N+](=O)[O-],growth inhibition,[1]; at 1.2 µM,3%
same,growth inhibition,[1]; at 3.7 µM,11%
same,growth inhibition,[1]; at 11.0 µM,26%
same,growth inhibition,[1]; at 33.0 µM,70% (active)
same,growth inhibition,[1]; at 100.0 µM,91% (active)
same,growth inhibition,[2]; at 1.2 µM,3%
same,growth inhibition,[2]; at 3.7 µM,5%
same,growth inhibition,[2]; at 11.0 µM,9%
same,growth inhibition,[2]; at 33.0 µM,15%
same,growth inhibition,[2]; at 100.0 µM,26%
same,growth inhibition,[3]; at 1.2 µM,-1%
same,growth inhibition,[3]; at 3.7 µM,-1%
same,growth inhibition,[3]; at 11.0 µM,5%
same,growth inhibition,[3]; at 33.0 µM,15%
same,growth inhibition,[3]; at 100.0 µM,29%
same,growth inhibition,[4]; at 1.2 µM,2%
same,growth inhibition,[4]; at 3.7 µM,10%
same,growth inhibition,[4]; at 11.0 µM,9%
same,growth inhibition,[4]; at 33.0 µM,15%
same,growth inhibition,[4]; at 100.0 µM,58%
same,growth inhibition,[5]; at 1.2 µM,0%
same,growth inhibition,[5]; at 3.7 µM,9%
same,growth inhibition,[5]; [17],-12%
same,growth inhibition,[5]; at 11.0 µM,12%
same,growth inhibition,[5]; at 33.0 µM,36%
same,growth inhibition,[5]; [18],30%
same,growth inhibition,[5]; at 50.0 µM,50.5%
same,growth inhibition,[5]; at 100.0 µM,82% (active)
same,growth inhibition,[6]; at 1.2 µM,2%
same,growth inhibition,[6]; at 3.7 µM,5%
same,growth inhibition,[6]; [17],8%
same,growth inhibition,[6]; at 11.0 µM,13%
same,growth inhibition,[6]; at 33.0 µM,18%
same,growth inhibition,[6]; [18],13%
same,growth inhibition,[6]; at 50.0 µM,29.4%
same,growth inhibition,[6]; at 100.0 µM,35%
same,growth inhibition,[7]; at 1.2 µM,2%
same,growth inhibition,[7]; at 3.7 µM,17%
same,growth inhibition,[7]; at 11.0 µM,15%
same,growth inhibition,[7]; at 33.0 µM,37%
same,growth inhibition,[7]; at 100.0 µM,86% (active)
same,growth inhibition,[8]; [17],14%
same,growth inhibition,[8]; [18],77% (active)
same,growth inhibition,[8]; at 50.0 µM,73.7% (active)
same,growth inhibition,[9]; at 1.2 µM,2%
same,growth inhibition,[9]; at 3.7 µM,3%
same,growth inhibition,[9]; at 11.0 µM,9%
same,growth inhibition,[9]; at 33.0 µM,17%
same,growth inhibition,[9]; at 100.0 µM,23%
same,growth inhibition,[10]; [17],-13%
same,growth inhibition,[10]; [18],14%
same,growth inhibition,[10]; at 50.0 µM,16.8%
same,growth inhibition,[11]; at 1.2 µM,0%
same,growth inhibition,[11]; at 3.7 µM,3%
same,growth inhibition,[11]; [17],-14%
same,growth inhibition,[11]; at 11.0 µM,1%
same,growth inhibition,[11]; at 33.0 µM,4%
same,growth inhibition,[11]; [18],8%
same,growth inhibition,[11]; at 50.0 µM,8.85%
same,growth inhibition,[11]; at 100.0 µM,49%
same,growth inhibition,[12]; at 1.2 µM,1%
same,growth inhibition,[12]; at 3.7 µM,1%
same,growth inhibition,[12]; at 11.0 µM,3%
same,growth inhibition,[12]; at 33.0 µM,22%
same,growth inhibition,[12]; at 100.0 µM,83% (active)
same,growth inhibition,[13]; at 1.2 µM,4%
same,growth inhibition,[13]; at 3.7 µM,11%
same,growth inhibition,[13]; at 11.0 µM,30%
same,growth inhibition,[13]; at 33.0 µM,65%
same,growth inhibition,[13]; at 100.0 µM,92% (active)
same,growth inhibition,[14]; [17],0%
same,growth inhibition,[14]; [18],64%
same,growth inhibition,[14]; at 50.0 µM,68.8%
same,growth inhibition,[15]; at 1.2 µM,22%
same,growth inhibition,[15]; at 3.7 µM,54%
same,growth inhibition,[15]; at 11.0 µM,89% (active)
same,growth inhibition,[15]; at 33.0 µM,94% (active)
same,growth inhibition,[15]; at 100.0 µM,95% (active)
CC(=O)OC1CCC2(C)C(=CCC3C4CCC5(OC6CC(C)CN(C(C)=O)C6C5C)C(C)=C4C(=O)C32)C1 (stereo unspecified),growth inhibition,[1]; at 1.2 µM,18%
same,growth inhibition,[1]; at 3.7 µM,12%
same,growth inhibition,[1]; at 11.0 µM,57%
same,growth inhibition,[1]; at 33.0 µM,97% (active)
same,growth inhibition,[1]; at 100.0 µM,96% (active)
same,growth inhibition,[2]; at 1.2 µM,2%
same,growth inhibition,[2]; at 3.7 µM,2%
same,growth inhibition,[2]; at 11.0 µM,28%
same,growth inhibition,[2]; at 33.0 µM,97% (active)
same,growth inhibition,[2]; at 100.0 µM,94% (active)
same,growth inhibition,[3]; at 1.2 µM,-39%
same,growth inhibition,[3]; at 3.7 µM,-28%
same,growth inhibition,[3]; at 11.0 µM,-7%
same,growth inhibition,[3]; at 33.0 µM,6%
same,growth inhibition,[3]; at 100.0 µM,-1%
same,growth inhibition,[4]; at 1.2 µM,-26%
same,growth inhibition,[4]; at 3.7 µM,-30%
same,growth inhibition,[4]; at 11.0 µM,61%
same,growth inhibition,[4]; at 33.0 µM,97% (active)
same,growth inhibition,[4]; at 100.0 µM,96% (active)
same,growth inhibition,[5]; at 1.2 µM,-49%
same,growth inhibition,[5]; at 3.7 µM,-31%
same,growth inhibition,[5]; [17],0%
same,growth inhibition,[5]; at 11.0 µM,61%
same,growth inhibition,[5]; at 33.0 µM,94% (active)
same,growth inhibition,[5]; [18],96% (active)
same,growth inhibition,[5]; at 50.0 µM,83.2% (active)
same,growth inhibition,[5]; at 100.0 µM,95% (active)
same,growth inhibition,[6]; at 1.2 µM,-32%
same,growth inhibition,[6]; at 3.7 µM,-32%
same,growth inhibition,[6]; [17],-9%
same,growth inhibition,[6]; at 11.0 µM,3%
same,growth inhibition,[6]; at 33.0 µM,96% (active)
same,growth inhibition,[6]; [18],98% (active)
same,growth inhibition,[6]; at 50.0 µM,68.4%
same,growth inhibition,[6]; at 100.0 µM,89% (active)
same,growth inhibition,[7]; at 1.2 µM,-30%
same,growth inhibition,[7]; at 3.7 µM,-17%
same,growth inhibition,[7]; at 11.0 µM,50%
same,growth inhibition,[7]; at 33.0 µM,96% (active)
same,growth inhibition,[7]; at 100.0 µM,89% (active)
same,growth inhibition,[8]; [17],7%
same,growth inhibition,[8]; [18],96% (active)
same,growth inhibition,[8]; at 50.0 µM,69.4%
same,growth inhibition,[9]; at 1.2 µM,1%
same,growth inhibition,[9]; at 3.7 µM,-12%
same,growth inhibition,[9]; at 11.0 µM,41%
same,growth inhibition,[9]; at 33.0 µM,98% (active)
same,growth inhibition,[9]; at 100.0 µM,92% (active)
same,growth inhibition,[10]; [17],17%
same,growth inhibition,[10]; [18],98% (active)
same,growth inhibition,[10]; at 50.0 µM,84.2% (active)
same,growth inhibition,[11]; at 1.2 µM,-2%
same,growth inhibition,[11]; at 3.7 µM,-23%
same,growth inhibition,[11]; [17],32%
same,growth inhibition,[11]; at 11.0 µM,24%
same,growth inhibition,[11]; at 33.0 µM,96% (active)
same,growth inhibition,[11]; [18],98% (active)
same,growth inhibition,[11]; at 50.0 µM,81.2% (active)
same,growth inhibition,[11]; at 100.0 µM,95% (active)
same,growth inhibition,[16]; at 1.2 µM,-9%
same,growth inhibition,[16]; at 3.7 µM,-4%
same,growth inhibition,[16]; at 11.0 µM,53%
same,growth inhibition,[16]; at 33.0 µM,97% (active)
same,growth inhibition,[16]; at 100.0 µM,59%
same,growth inhibition,[14]; [17],-10%
same,growth inhibition,[14]; [18],98% (active)
same,growth inhibition,[14]; at 50.0 µM,76.8% (active)
same,growth inhibition,[15]; at 1.2 µM,-1%
same,growth inhibition,[15]; at 3.7 µM,15%
same,growth inhibition,[15]; at 11.0 µM,75% (active)
same,growth inhibition,[15]; at 33.0 µM,96% (active)
same,growth inhibition,[15]; at 100.0 µM,95% (active)
